According to PubChem BioAssay (Tox21):
Values joined by “and” are separate entries in the source; they are usually repeats but may differ in a detail not shown here. Equal values may be shown once. Inconclusive results are not listed. A call without a number means that no potency is given here. Some compounds were tested as several samples or in several runs, with calls that do not always agree. Active and inactive are the calls of the source. Unless noted, calls follow the shape of the dose curve; as a rule, active = well fitted curve in the direction sought with a large enough effect in the repeat runs; inconclusive = weak or mixed curves; inactive = no such curve, though single readings can be large; an effect the other way counts as inactive or inconclusive.

Experiments:
[1] = qHTS assay to identify small molecule agonists of the hypoxia (HIF-1) signaling pathway - cell viability counter screen (AID 1224844; calls by dose curve; also: nearly all actives have a fitted effect of over 50% in size; also: potency is read from the fitted curve at half-maximal effect)
How it was run: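 ME-180 HRE-bla cells, 2,000/well, 0.5% dialyzed FBS; 5 hr settle, 17 hr compound at 37C/5% CO2; CCF4-AM reporter read first, then CellTiter-Glo luminescence after 30 min RT.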

[2] = qHTS assay to identify small molecule agonists of the hypoxia (HIF-1) signaling pathway (AID 1224846; active = well fitted activation curve with a large enough effect in the signal ratio in the repeat runs, not every such curve was filed as active; the % refers to the signal ratio)
How it was run: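 Cell line: CellSensor HRE-bla ME-180; 2,000 cells/well; 0.5% dialyzed FBS; 5 h preincubation; DMSO compound pin transfer; 17 h, 37C, 5% CO2; CCF4-AM added; bla FRET signal scored for activation.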

[3] = qHTS assay to identify small molecule agonists of H2AX - cell viability counter screen (AID 1224847; calls by dose curve; also: nearly all actives have a fitted effect of over 30% in size; also: potency is read from the fitted curve at half-maximal effect)
How it was run: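 For this counter screen, overnight-attached CHO-K1 cells received test compounds (15 concentrations, 0.76% DMSO final); 3 hr later at 37C, CellTiter-Glo reagent was added and luminescence recorded after 30 min at room temperature.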

[4] = qHTS assay to identify small molecule antagonists of the estrogen related receptor (ERR) signaling pathway from Tox21 library (AID 1224848); also: nearly all actives have a fitted effect of over 50% in size; also: potency is read from the fitted curve at half-maximal effect
How it was run: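 Antagonist-mode screen of the Tox21 10K library in an NTP-provided ERR reporter cell line; 18 h compound exposure at 37 C, luminescence measured with ONE-Glo.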

[5] = qHTS RealTime-Glo MT Cell Viability Assay in HepG2 cells - 24 hour (AID 1224867); also: nearly all actives have a fitted effect of over 50% in size; also: potency is read from the fitted curve at half-maximal effect
How it was run: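 HepG2 cells were seeded at 600 cells/well together with NanoLuc luciferase and a cell-permeant prosubstrate, preincubated 5 h at 37 C/5% CO2, then pin-dosed with compounds in DMSO. Nonlytic luminescence from viable cells was read at each time point.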

[6] = qHTS RealTime-Glo MT Cell Viability Assay in HEK293 cells - 32 hour (AID 1224868); also: nearly all actives have a fitted effect of over 50% in size; also: potency is read from the fitted curve at half-maximal effect
How it was run: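 HEK293 cells were seeded at 600 cells/well together with NanoLuc luciferase and cell-permeant prosubstrate, preincubated 5 h at 37 C/5% CO2, then given compound in DMSO by pintool. Luminescence from viable-cell prosubstrate reduction was read repeatedly over 40 h.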

[7] = A CellTox Green Cytotoxicity Assay to monitor cytotoxicity in HEK293 cells - 0 hour (AID 1224869); also: nearly all actives have a fitted effect of over 50% in size
How it was run: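 Nonlytic real-time cytotoxicity: HEK293 + CellTox Green reagent plated, 5 h preincubation, pintool compound addition (23 nL in DMSO), 37 C for 40 h, fluorescence measured at successive time points.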

[8] = qHTS RealTime-Glo MT Cell Viability Assay in HepG2 cells - 40 hour (AID 1224870); also: nearly all actives have a fitted effect of over 50% in size; also: potency is read from the fitted curve at half-maximal effect
How it was run: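 Real-time viability: cells seeded at 600 per well together with NanoLuc and cell-permeant prosubstrate, compounds added after 5 h incubation. Luminescence tracked at 0, 8, 16, 24, 32 and 40 h of exposure.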

[9] = qHTS assay to identify small molecule agonists of the estrogen related receptor (ERR) signaling pathway from Tox21 library (AID 1224849; calls by dose curve; also: nearly all actives have a fitted effect of over 15% in size); conditions: ERR reporter cell line, ONE-Glo luciferase, 18 h
How it was run: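 ERR cells, 6 h pre-incubation 37 C/5% CO2; cpd in DMSO pinned; 18 h 37 C; ONE-Glo added, 30 min RT; luminescence read. Agonist mode, qHTS.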

[10] = qHTS assay to identify small molecule agonists of H2AX (AID 1224845; active = well fitted activation curve with a large enough effect in the signal ratio in the repeat runs, not every such curve was filed as active; the % refers to the signal ratio)
How it was run: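 Phospho-H2AX Ser139 measured by HTRF (ex 320 nm; em 665 and 620 nm) after 24 hr antibody incubation. Compounds, 15 concentrations, 0.76% DMSO, were applied to CHO-K1 cells for 3hr at 37C before lysis.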

| SMILES | Potency [1] | outcome [2] | Potency [3] | Potency [4] | Potency [5] | Potency [6] | Potency [7] | Potency [8] | activity change, positive = activation ([9]; at 92.4 µM (top of the series)) | activity change, positive = activation ([9]; at 42.5 µM (top of the series)) | Potency [10] |
| --- | --- | --- | --- | --- | --- | --- | --- | --- | --- | --- | --- |
| C[C@@H]1C[C@@H]([C@H](O)CC2CC(=O)NC(=O)C2)C(=O)[C@@H](C)C1 | 379 nM (active) | inactive | inactive | 682 nM (active) and 545 nM (active) and 750 nM (active) | inactive | 387 nM (active) and 219 nM (active) and 169 nM (active) | inactive | inactive |  |  |  |
| CCC1(CC)C(=O)NC(=O)NC1=O | inactive | inactive | inactive |  | inactive | inactive | inactive | inactive |  |  |  |
| CC(C)(C)N(NC(=O)c1ccc(Cl)cc1)C(=O)c1ccccc1 | inactive | inactive | inactive |  | inactive |  | inactive | inactive | -30.6% (inactive) |  |  |
| COc1ccc(C(=O)c2c(C)n(CCN3CCOCC3)c3ccccc23)cc1 | inactive | inactive | inactive |  | inactive |  | inactive | inactive |  | -28.1% (inactive) |  |
| CCCCCCCCCCCC[N+](C)(C)CCOc1ccccc1 | 24.6 µM (active) and inactive |  | 89.8 µM (active) and 49.2 µM (active) | 19.3 µM (active) and 21.1 µM (active) | 21.9 µM (active) and 9.52 µM (active) | 7.76 µM (active) and 9.52 µM (active) | inactive | 19.5 µM (active) and 6.01 µM (active) | -76.3% (inactive) | -65.5% (inactive) |  |
| O=[N+]([O-])O[C@H]1CO[C@H]2[C@@H]1OC[C@H]2O[N+](=O)[O-] | inactive |  | inactive | inactive | inactive | inactive | inactive | inactive |  |  |  |
| CC(Oc1cccc(Cl)c1)C(=O)O (configuration not stated) | inactive | inactive | inactive |  | inactive | inactive | inactive | inactive |  |  |  |
| O=C(O)C(F)(F)C(F)(F)C(F)(F)C(F)(F)C(F)(F)C(F)(F)C(F)(F)C(F)(F)F | 8710 nM (active) | inactive | inactive |  |  | inactive | inactive | inactive |  |  |  |
| CCC1(C2=NCCN2)Cc2ccccc2O1 (configuration not stated) | inactive |  | inactive | inactive | inactive | inactive | inactive | inactive |  | 5.71% (inactive) |  |
| CCCCC(CC)CO[N+](=O)[O-] (configuration not stated) | inactive | inactive | inactive |  | inactive | inactive | inactive | inactive |  |  |  |
| C#CC(O)(C=CCl)CC (configuration not stated) | inactive | inactive | inactive |  | inactive | inactive | inactive | inactive |  |  |  |
| NCCc1cc(O)c(O)cc1O | inactive | inactive | inactive |  | inactive | inactive | inactive | inactive |  |  |  |
| COc1cc(CC#N)cc(OC)c1OC | inactive | inactive | inactive |  | inactive | inactive | inactive | inactive |  |  |  |
| CCCC[N+](CCCC)(CCCC)CCCC |  | inactive | inactive | inactive | inactive |  | inactive | inactive | -11.1% (inactive) |  | inactive |
| Cc1cnc(C2=NC(C)(C(C)C)C(=O)N2)c(C(=O)O)c1 (configuration not stated) | inactive | inactive | inactive |  | inactive | inactive | inactive | inactive |  |  |  |
| Nc1ccc2c(c1)Cc1ccccc1-2 | inactive | inactive | inactive | inactive | inactive |  | inactive | inactive |  |  |  |
| CC(=O)NNc1ccccc1 | inactive | inactive | inactive | 4.82 µM (active) | inactive | inactive | inactive | inactive |  |  |  |
| CC(C)(c1ccccc1)c1cc(-n2nc3ccccc3n2)c(O)c(C(C)(C)c2ccccc2)c1 | inactive | inactive | inactive |  | inactive | inactive | inactive | inactive |  |  |  |

| SMILES | Potency [1] | outcome [2] | Potency [3] | Potency [4] | Potency [5] | Potency [6] | Potency [7] | Potency [8] | activity change, positive = activation ([9]; at 92.4 µM (top of the series)) | activity change, positive = activation ([9]; at 42.5 µM (top of the series)) | Potency [10] |
| --- | --- | --- | --- | --- | --- | --- | --- | --- | --- | --- | --- |
| Nc1cccc2ccccc12 | inactive | inactive | inactive |  | inactive | inactive | inactive | inactive |  |  |  |
| CN1C[C@H](C(=O)N[C@]2(C)O[C@@]3(O)[C@@H]4CCCN4C(=O)[C@H](Cc4ccccc4)N3C2=O)C=C2c3cccc4[nH]cc(c34)C[C@H]21 | 24.7 µM (active) and 14.4 µM (active) |  | inactive |  |  | 27.7 µM (active) and inactive | inactive |  |  |  |  |
| CCC[N+](CCC)(CCC)CCC |  | inactive | inactive | inactive | inactive | inactive | inactive | inactive | -9.29% (inactive) |  | inactive |
| O=C(O)COc1cc(Cl)c(Cl)cc1Cl |  | inactive | inactive | inactive | inactive | inactive and 15.5 µM (active) | inactive | inactive | -7.72% (inactive) and -14.1% (inactive) |  | inactive |
| O=C(O)c1cc(Cl)ccc1Cl | inactive | inactive | inactive |  | inactive | inactive | inactive | inactive |  |  |  |
| N#CC(C#N)=Cc1ccc(O)c(O)c1 | inactive | inactive | inactive |  | inactive | inactive | inactive | inactive |  |  |  |
| C=CC(=O)OCC | inactive | inactive | inactive |  | inactive | inactive | inactive | inactive |  |  |  |
| Oc1cccc(Cl)c1 | inactive | inactive | inactive | inactive | inactive | inactive | inactive | inactive |  |  |  |
| CCCCCCCCCCCCN(C)C |  | inactive | inactive | inactive | inactive | inactive | inactive | inactive | 3.27% (inactive) |  | inactive |
| CCC(=O)O[C@@H]1C=C2CCC3C(CCC4(C)C3CC[C@@H]4OC(=O)CC)C2CC1 (some centres not stated) | inactive | inactive | inactive |  | inactive | inactive | inactive | inactive |  |  |  |
| C#C[C@]1(O)CC[C@H]2[C@@H]3CCC4=CC(=O)CCC4=C3C=C[C@@]21CC | inactive | inactive | 34.8 µM (active) |  |  |  | inactive | inactive |  |  |  |
| CC1(C)CC(=O)CC(C)(C)N1[O] | inactive | inactive | inactive | inactive | inactive | inactive | inactive | inactive |  |  |  |
| C=CCSSCC=C | inactive | inactive | inactive |  | inactive | inactive | inactive | inactive |  |  |  |
| O=C(O)CCCOc1ccc(Cl)cc1Cl | inactive | inactive | inactive |  | inactive | inactive | inactive | inactive |  |  |  |
| O=CC=O | inactive | inactive | inactive |  | inactive | inactive |  | inactive |  |  |  |
| CC(C)OC(=O)Cc1ccccc1 | inactive | inactive | inactive |  | inactive | inactive | inactive | inactive |  |  |  |
| CCC(C)Cl (configuration not stated) | inactive | inactive | inactive |  | inactive | inactive | inactive | inactive |  |  |  |
| O=P(OCC(Br)CBr)(OCC(Br)CBr)OCC(Br)CBr (configuration not stated) | inactive |  |  |  | inactive | 27.9 µM (active) | inactive | inactive |  |  |  |
